What is called viability is a read-out of living cells in per cent, often relative to untreated cells.

Experiment [1] in a line: liver-stage malaria parasite growth inhibition, primary screen, cell-based, HepG2, luciferase luminescence, HepG2 viability (AID 624349).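 Also: 100% = mean of DMSO negative control wells on the same plate.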 The conditions noted are these: P. berghei liver stage in HepG2, luciferase luminescence, concentration not given here; parasite load remaining: stronger effect = lower value; viability: measured here: HepG2 viability without parasites.
Experiment [2] is described as follows: differential killing of epithelial or mesenchymal cells, primary screen, imaging, PC-3E GFP, TEM4-18 mCherry, co-culture (AID 1345086;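 active = compounds killing one labelled cell type while sparing the other, by normalised counts and ratio limits, not self-fluorescent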;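 as to all read-outs here: cells exposed to compound for 72 h before imaging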;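 as to red/green cell ratio (normalised): normalised mesenchymal count divided by normalised epithelial count so high means epithelial killing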). As to conditions: imaging cell counts, at 1 µM; for red/green cell ratio (normalised): actives lie on both sides, counts scaled to control wells, 1 = unselective.
A short description of experiment [3]: sensitizers of A549 cells to miR-34 induction, primary screen, imaging, A549 dox-inducible miR-34, nuclei and caspase counts (AID 1347080;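 active = compounds whose cell count with miR-34 switched on is under 0.7 times the count with it off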). As to conditions: A549 miR-34 inducible, Hoechst nuclei count, 48 h.
Experiment [4] can be described thus: phospholipid biosynthesis inhibitors in animal cells, primary screen, cell-based, LOPAC library, screen 4 (AID 1347384; call rule not given here). As to conditions: phospholipid biosynthesis inhibition screen, at 10 µM.
The target of experiment [5] is Mitogen-activated protein kinase 7 (Homo sapiens) (UniProt Q13164). As to the kind of experiment: ERK5 transactivation activators in reporter cells, primary screen, cell-based, HTS (AID 1508626;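 active = luciferase signal above three times the same-plate solvent-only control wells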;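 also: luciferase driven by Gal4-ERK5 fusion binding five Gal4 sites before minimal TATA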). As to conditions: HeLa Gal4-ERK5 transactivation, 18 h, at 5 µM, stronger effect = higher value.
Sequence of Mitogen-activated protein kinase 7 (Homo sapiens) (Q13164 whole entry, looked up, the tested form may be a part): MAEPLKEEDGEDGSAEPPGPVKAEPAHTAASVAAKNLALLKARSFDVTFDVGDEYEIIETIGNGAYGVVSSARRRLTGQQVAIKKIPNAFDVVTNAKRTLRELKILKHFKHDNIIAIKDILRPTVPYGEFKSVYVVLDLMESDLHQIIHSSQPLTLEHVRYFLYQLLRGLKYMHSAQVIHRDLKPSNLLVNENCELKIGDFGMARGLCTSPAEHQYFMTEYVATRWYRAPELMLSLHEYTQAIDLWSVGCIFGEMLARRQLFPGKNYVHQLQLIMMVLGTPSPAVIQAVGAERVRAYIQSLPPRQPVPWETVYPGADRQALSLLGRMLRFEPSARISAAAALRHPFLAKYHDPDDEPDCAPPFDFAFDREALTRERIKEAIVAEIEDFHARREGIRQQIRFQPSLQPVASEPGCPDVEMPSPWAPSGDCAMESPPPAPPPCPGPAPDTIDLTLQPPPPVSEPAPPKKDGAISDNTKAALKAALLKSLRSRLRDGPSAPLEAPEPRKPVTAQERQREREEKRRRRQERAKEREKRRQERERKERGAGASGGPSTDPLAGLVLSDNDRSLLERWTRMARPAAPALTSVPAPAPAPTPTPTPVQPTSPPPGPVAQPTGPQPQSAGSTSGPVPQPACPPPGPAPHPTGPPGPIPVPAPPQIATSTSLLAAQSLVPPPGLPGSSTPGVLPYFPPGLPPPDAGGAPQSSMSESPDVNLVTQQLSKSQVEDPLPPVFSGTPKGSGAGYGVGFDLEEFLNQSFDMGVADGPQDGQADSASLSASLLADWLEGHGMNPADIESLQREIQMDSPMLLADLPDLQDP
For experiment [6], the target named is NAD(+) hydrolase SARM1 (Homo sapiens) (UniProt Q6SZW1). Put plainly: SARM1 TIR NADase inhibitors, cell lysate, NAD-Glo luminescence (AID 1508614;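 active = compound whose remaining NAD level is above about 45 nM, limit read from the data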;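 also: higher remaining NAD means stronger inhibition of SARM1 NADase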). As to conditions: SAM-TIR HEK293T lysate NADase, at 1 µM, stronger effect = higher value.
Sequence of NAD(+) hydrolase SARM1 (Homo sapiens) (Q6SZW1 whole entry, looked up): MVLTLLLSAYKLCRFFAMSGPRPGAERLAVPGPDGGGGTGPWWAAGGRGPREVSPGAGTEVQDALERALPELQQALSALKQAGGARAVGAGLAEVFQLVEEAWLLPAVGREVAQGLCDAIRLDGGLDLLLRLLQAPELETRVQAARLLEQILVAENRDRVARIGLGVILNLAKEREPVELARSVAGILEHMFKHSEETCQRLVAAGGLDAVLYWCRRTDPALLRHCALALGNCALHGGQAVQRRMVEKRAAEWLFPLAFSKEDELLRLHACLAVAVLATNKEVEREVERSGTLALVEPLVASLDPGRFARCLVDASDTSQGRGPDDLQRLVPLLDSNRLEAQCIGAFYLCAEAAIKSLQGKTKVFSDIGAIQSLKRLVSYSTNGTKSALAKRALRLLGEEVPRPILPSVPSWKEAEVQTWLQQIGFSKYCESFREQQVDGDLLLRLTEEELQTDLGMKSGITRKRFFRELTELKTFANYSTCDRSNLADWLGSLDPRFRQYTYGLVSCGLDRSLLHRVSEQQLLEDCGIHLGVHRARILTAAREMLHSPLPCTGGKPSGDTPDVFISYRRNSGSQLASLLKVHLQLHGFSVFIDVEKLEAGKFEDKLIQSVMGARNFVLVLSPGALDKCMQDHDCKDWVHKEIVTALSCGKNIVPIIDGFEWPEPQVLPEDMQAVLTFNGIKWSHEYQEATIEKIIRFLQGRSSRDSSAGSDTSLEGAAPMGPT
[7] abbreviates: measured here: epithelial PC-3E GFP cell survival.
[8] abbreviates: measured here: mesenchymal TEM4-18 mCherry cell survival.
[9] abbreviates: stronger effect = lower value, cell number ratio, induced over uninduced.
Setting [10] is: measured here: relative caspase fold change +Dox/-Dox.
Setting [11] is: measured here: total cells with miR-34 induction, stronger effect = lower value.
[12] abbreviates: measured here: total cells without miR-34 induction.

Structures are written as SMILES. Several values for one entry are separate records, joined by “and”; a condition that tells them apart may be missing. Equal values may be shown once. Activity calls are given as the source filed them. Rule as the data show it, unless noted: active = parasite load remaining mostly below about 12% (no sharp cut-off); inactive = mostly above about 10%.

Turning to `NCC1CCCCC1CC(=O)O` (stereo unspecified), the parasite load remaining in experiment [1] was 148% (inactive) and 51.6% (inactive). The viability in experiment [1] was 89.1% and 119%. For the same molecule, the red/green cell ratio (normalised) in experiment [2] is 0.8 (inactive). The normalised cell number in experiment [2] (setting [7]) was determined as 1.27; in experiment [2] (setting [8]), 1.02. Besides, the fold change in experiment [3] (setting [9]) is 0.945 (inactive); in experiment [3] (setting [10]), 5.86. Also, the cell count in experiment [3] (setting [11]) turned out to be 12000; in experiment [3] (setting [12]), 12700.
In the case of `NC(Cc1c[nH]c2ccccc12)C(=O)O` (stereo unspecified), in experiment [1], the parasite load remaining was 149% (inactive) and 37.9% (inactive). The viability in experiment [1] is 72.8% and 89.5%. Also, the red/green cell ratio (normalised) in experiment [2] was 1.24 (inactive). In addition, the normalised cell number came to 0.98 in experiment [2] (setting [7]) and 1.22 in experiment [2] (setting [8]). Also, the results for the fold change in experiment [3] (setting [9]) and in experiment [3] (setting [10]) were 0.933 (inactive) and 2.24, respectively. Moreover, the values for the cell count in experiment [3] (setting [11]) and in experiment [3] (setting [12]) were 11800 and 12700, respectively.
Turning to `COc1cc([C@@H]2c3cc4c(cc3C(O[C@@H]3O[C@@H]5CO[C@@H](c6cccs6)OC5[C@H](O)[C@H]3O)C3COC(=O)[C@@H]32)OCO4)cc(OC)c1O` (stereo partly specified), in experiment [1], the parasite load remaining was 111% (inactive) and 83.3% (inactive). In addition, in experiment [1], the viability was 75.6% and 112%. Further, the red/green cell ratio (normalised) in experiment [2] was 1.33 (inactive). The normalised cell number in experiment [2] (setting [7]) came out at 0.27; in experiment [2] (setting [8]), 0.36. Further, the fold change in experiment [3] (setting [9]) was 0.795 (inactive); in experiment [3] (setting [10]), 3.39. Further, the figures for the cell count in experiment [3] (setting [11]) and in experiment [3] (setting [12]) were 3270 and 4110, respectively.
As to `C[C@H]1CC2C([C@@H](O)C[C@@]3(C)C2CC[C@]3(O)C(=O)COC(=O)CCC(=O)O)[C@@]2(C)C=CC(=O)C=C12` (stereo partly specified), in experiment [1], the parasite load remaining is 83.5% (inactive). In experiment [1], the viability is 148%. Moreover, the red/green cell ratio (normalised) in experiment [2] was 0.8 (inactive). The normalised cell number in experiment [2] (setting [7]) stood at 1.3; in experiment [2] (setting [8]) it was 1.04. The values for the fold change in experiment [3] (setting [9]) and in experiment [3] (setting [10]) were 0.962 (inactive) and 2.48, respectively. For the same molecule, the results for the cell count in experiment [3] (setting [11]) and in experiment [3] (setting [12]) were 7610 and 7910, respectively.
`CCCCCCCCCCC[C@@H](C[C@H]1OC(=O)[C@H]1CCCCCC)OC(=O)[C@@H](CC(C)C)NC=O`: the parasite load remaining in experiment [1] is 118% (inactive) and 62.8% (inactive). Besides, the viability in experiment [1] is 86.3% and 114%. In addition, in experiment [2], the red/green cell ratio (normalised) is 1.11 (inactive). In addition, the normalised cell number was determined as 0.96 in experiment [2] (setting [7]) and 1.07 in experiment [2] (setting [8]). The fold change in experiment [3] (setting [9]) was 0.887 (inactive); in experiment [3] (setting [10]), 2. For the same molecule, the cell count is 11500 in experiment [3] (setting [11]) and 13000 in experiment [3] (setting [12]).
For the molecule `CC(=O)O[C@]1(C(C)=O)CCC2C3C=C(Cl)C4=CC(=O)CC[C@]4(C)C3CC[C@@]21C` (stereo partly specified), in experiment [1], the parasite load remaining was 113% (inactive) and 26.4% (inactive). Further, in experiment [1], the viability was 84% and 106%. Moreover, in experiment [2], the red/green cell ratio (normalised) was 1.17 (inactive). For the same molecule, the values for the normalised cell number in experiment [2] (setting [7]) and in experiment [2] (setting [8]) were 1.04 and 1.21, respectively. Moreover, the fold change in experiment [3] (setting [9]) is 0.904 (inactive); in experiment [3] (setting [10]), 1.11. The results for the cell count in experiment [3] (setting [11]) and in experiment [3] (setting [12]) were 9770 and 10800, respectively.
For the molecule `CC(C)=CCC/C(C)=C/COc1ccc2ccc(=O)oc2c1`, in experiment [2], the red/green cell ratio (normalised) is 1.07 (inactive). Also, the normalised cell number came to 0.93 in experiment [2] (setting [7]) and 0.99 in experiment [2] (setting [8]). In addition, the molecule was classed as inactive in experiment [4]. Further, in experiment [5], the luciferase signal was 76 AU (inactive).
Regarding `CO/N=C(/C(=O)N[C@@H]1C(=O)N2C(C(=O)O)=C(CSc3nc(=O)c(O)nn3C)CS[C@H]12)c1csc(N)n1`, the parasite load remaining in experiment [1] was 147% (inactive) and 79.9% (inactive) and 62.4% (inactive). The viability in experiment [1] was 82.1% and 106% and 101%. For the same molecule, in experiment [2], the red/green cell ratio (normalised) was 1.22 (inactive). The values for the normalised cell number in experiment [2] (setting [7]) and in experiment [2] (setting [8]) were 1.02 and 1.24, respectively. In addition, the fold change in experiment [3] (setting [9]) was 0.888 (inactive); in experiment [3] (setting [10]) it was 3.26. The cell count in experiment [3] (setting [11]) was 11700; in experiment [3] (setting [12]), 13200.
`C/C=C\C1=C(C(=O)O)N2C(=O)C(NC(=O)C(N)c3ccc(O)cc3)C2SC1` (stereo unspecified): the parasite load remaining in experiment [1] is 117% (inactive) and 53.4% (inactive). Moreover, the viability in experiment [1] is 69.3% and 102%. Besides, the red/green cell ratio (normalised) in experiment [2] was 1.07 (inactive). For the same molecule, the normalised cell number was 0.97 in experiment [2] (setting [7]) and 1.04 in experiment [2] (setting [8]). Further, the values for the fold change in experiment [3] (setting [9]) and in experiment [3] (setting [10]) were 0.891 (inactive) and 4.02, respectively. Besides, the cell count in experiment [3] (setting [11]) turned out to be 11600; in experiment [3] (setting [12]), 13100.
For the molecule `CC(=O)S[C@@H]1CC2=CC(=O)CC[C@]2(C)[C@H]2CC[C@@]3(C)[C@@H](CC[C@@]34CCC(=O)O4)C12` (stereo partly specified), in experiment [1], the parasite load remaining is 56.6% (inactive) and 46.1% (inactive). For the same molecule, the viability in experiment [1] is 72.6% and 88.2%. Further, the red/green cell ratio (normalised) in experiment [2] is 1.24 (inactive). For the same molecule, the normalised cell number came out at 1 in experiment [2] (setting [7]) and 1.25 in experiment [2] (setting [8]). In addition, the fold change in experiment [3] (setting [9]) was 0.863 (inactive); in experiment [3] (setting [10]), 2.19. Moreover, the cell count is 10200 in experiment [3] (setting [11]) and 11900 in experiment [3] (setting [12]).
On to `CC1=C(C(=O)O)N2C(=O)[C@@H](NC(=O)[C@H](N)C3=CCC=CC3)C2SC1` (stereo partly specified), for which, in experiment [1], the parasite load remaining was 74.8% (inactive) and 68.7% (inactive). Moreover, in experiment [1], the viability was 77.3% and 102%. The red/green cell ratio (normalised) in experiment [2] is 1 (inactive). Further, the results for the normalised cell number in experiment [2] (setting [7]) and in experiment [2] (setting [8]) were 1.13 and 1.14, respectively. Moreover, the fold change in experiment [3] (setting [9]) is 0.89 (inactive); in experiment [3] (setting [10]) it was 4.9. The cell count in experiment [3] (setting [11]) is 11000; in experiment [3] (setting [12]) it was 12400.
Take `CC(C)(Oc1ccc(C(=O)c2ccc(Cl)cc2)cc1)C(=O)O`: in experiment [2], the red/green cell ratio (normalised) was 1.11 (inactive). Moreover, the figures for the normalised cell number in experiment [2] (setting [7]) and in experiment [2] (setting [8]) were 1.09 and 1.21, respectively. In experiment [6], the remaining NAD was 10 nM (inactive).
For `OC[C@H]1OC([S-])[C@H](O)[C@@H](O)[C@@H]1O.[Au+]` (stereo partly specified), the parasite load remaining in experiment [1] was 51.4% (inactive). In addition, the viability in experiment [1] is 97.6%. Also, the red/green cell ratio (normalised) in experiment [2] is 0.82 (inactive). The results for the normalised cell number in experiment [2] (setting [7]) and in experiment [2] (setting [8]) were 1.15 and 0.95, respectively. For the same molecule, the fold change was 0.865 (inactive) in experiment [3] (setting [9]) and 2.52 in experiment [3] (setting [10]). Moreover, the cell count in experiment [3] (setting [11]) was 9290; in experiment [3] (setting [12]), 10700.
For `CO/N=C(\C(=O)NC1C(=O)N2C(C(=O)OCOC(=O)C(C)(C)C)=C(/C=C\c3scnc3C)CSC12)c1csc(N)n1` (stereo unspecified), the parasite load remaining in experiment [1] is 101% (inactive) and 42.8% (inactive). The viability in experiment [1] is 81.5% and 105%. In addition, in experiment [2], the red/green cell ratio (normalised) is 0.92 (inactive). The values for the normalised cell number in experiment [2] (setting [7]) and in experiment [2] (setting [8]) were 1.21 and 1.12, respectively. For the same molecule, the fold change was 0.904 (inactive) in experiment [3] (setting [9]) and 4.33 in experiment [3] (setting [10]). The figures for the cell count in experiment [3] (setting [11]) and in experiment [3] (setting [12]) were 11600 and 12800, respectively.
Take `CCC(C)C(=O)O[C@H]1C[C@H](O)C=C2C=C[C@H](C)[C@H](CC[C@@H](O)C[C@@H](O)CC(=O)O)C21` (stereo partly specified): the parasite load remaining in experiment [1] is 152% (inactive) and 58.6% (inactive). Also, the viability in experiment [1] was 84.1% and 191%. In experiment [2], the red/green cell ratio (normalised) is 0.96 (inactive). For the same molecule, the normalised cell number in experiment [2] (setting [7]) stood at 1.19; in experiment [2] (setting [8]) it was 1.14. Moreover, the fold change in experiment [3] (setting [9]) was 0.861 (inactive); in experiment [3] (setting [10]) it was 5.53. Besides, the cell count in experiment [3] (setting [11]) turned out to be 11700; in experiment [3] (setting [12]), 13500.
